Screening results: PubChem, National Center for Advancing Translational Sciences (NCATS)
An excerpt weighted towards active compounds, which were near 11% of everything screened.
IMPase Li cell: cell-permeable IMPase inhibitors with lithium potentiation; CHO-M1 cells, IP1 TR-FRET (IP-One), carbachol + lithium; Potency, µM (doses to about 59.4 µM), for the others: at the highest dose activity, negative = IMPase inhibition, hits mostly inhibitors; 210,000 tested, 0.35% active;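 further: IP1 builds up when IMPase is blocked and the TR-FRET signal falls; potency means the concentration at half of the fitted maximal effect; plate controls were basal vehicle for no effect and high inhibitor control for full effect; nearly all actives have a fitted effect of over 50% in size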
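CHO-M1, 2000 cells/well, 16–30 h culture; cpd + low Li+, 30 min 37C; lysis with d2-IP1/Eu-anti-IP1 Ab, 10 min RT; TR-FRET 665/620 ratio and 620 channel; AC50 via Hill.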
ALOX12 inhib: 12-hLO (ALOX12) enzyme inhibition. P18054. purified 12-hLO, xylenol orange hydroperoxide absorbance. Potency, µM (titrated, usually from 57.1 µM), for the others: at the highest dose activity change, negative = inhibition, most hits filed as inhibitors. 150,000 tested, 0.12% active. AID 1452; further: potency means the concentration at half of the fitted maximal effect; nearly all actives have a fitted effect of over 55% in size
Target sequence (P18054 whole entry, looked up): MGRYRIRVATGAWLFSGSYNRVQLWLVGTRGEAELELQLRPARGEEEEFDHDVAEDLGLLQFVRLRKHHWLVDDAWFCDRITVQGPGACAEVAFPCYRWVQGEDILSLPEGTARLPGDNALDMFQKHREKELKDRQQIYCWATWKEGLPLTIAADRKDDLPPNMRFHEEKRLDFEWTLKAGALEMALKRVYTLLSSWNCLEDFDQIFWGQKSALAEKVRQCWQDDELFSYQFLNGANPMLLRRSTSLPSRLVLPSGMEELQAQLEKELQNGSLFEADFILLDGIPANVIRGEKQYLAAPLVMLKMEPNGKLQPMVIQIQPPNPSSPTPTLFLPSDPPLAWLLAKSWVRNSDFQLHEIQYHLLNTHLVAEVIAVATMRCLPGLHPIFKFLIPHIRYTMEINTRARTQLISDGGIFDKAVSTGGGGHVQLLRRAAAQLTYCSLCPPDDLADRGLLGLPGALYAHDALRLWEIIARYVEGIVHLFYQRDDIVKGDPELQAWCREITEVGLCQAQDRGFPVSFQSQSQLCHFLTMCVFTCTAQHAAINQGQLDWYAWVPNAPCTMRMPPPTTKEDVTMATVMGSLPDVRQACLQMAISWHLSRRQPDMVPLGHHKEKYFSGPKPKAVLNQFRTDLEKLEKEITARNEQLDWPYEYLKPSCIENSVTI
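150 nM 12hLO, 25 mM Hepes pH 7.0 + 0.01% Triton X-100; cpd preinc 15 min RT; 40 uM arachidonic acid, 30 min RT; Fe-XO 30 min; A573/A405 ratio as read-out.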
HPGD block: HPGD (human) dehydrogenase inhibition. P15428. purified HPGD, NADH fluorescence kinetic, PGE2 substrate. Potency, µM, inactives show top-dose activity change, negative = inhibition, most hits filed as inhibitors. 150,000 tested, 4.3% active. AID 894; active means well fitted inhibition curve with a large enough effect, not every such curve was filed as active; inconclusive means small, poorly fitted or top-dose-only effect, or another doubt; inactive means no such curve, though single readings can be large or run the other way; further: potency means the concentration at half of the fitted maximal effect
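20 nM HPGD preincubated 15 min at room temperature with compound in 50 mM Tris-HCl pH 8, 0.01% Tween 20. Started with 1 mM NAD+ and 30 uM prostaglandin E2; NADH fluorescence (360/450 nm) read 5 times over 30-s intervals, last minus first.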
IMPase inh: cell-permeable inhibitors of inositol monophosphatase (IMPase); P97697; CHO-M1 cells, IP1 accumulation, HTRF TR-FRET ratio; inhibition (IP1 accumulation), % at 46.1 µM; 120,000 tested, under 10 active; active means well fitted curve in the direction sought with a large enough effect in the signal ratio, not every such curve was filed as active; inconclusive means small, poorly fitted or top-dose-only effect, or a change in a side signal; inactive means no such curve, though single readings can be large or run the other way; the % refers to the signal ratio;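 further: cells stimulated with carbachol in lithium chloride buffer; plate controls were DMSO basal wells for no effect and reference inhibitor wells for full effect; higher means more IMPase inhibition seen as more IP1 and lower FRET ratio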
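Cellular IMPase inhibition is scored as a rise in cytosolic IP1, detected by competitive TR-FRET between d2-labelled IP1 and a europium anti-IP1 antibody. M1-expressing CHO cells were stimulated with carbachol for 30 min at 37C, with lithium (50 mM LiCl) present in the buffer.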
PNC inhibitor: perinucleolar compartment assembly inhibition | 140,000 tested, 3.1% active | PC3M PTB-GFP, PNC prevalence imaging, 16 h; active compounds read low | AID 2417 | activity change (PNC), negative = inhibition, % at 10 µM;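 active means readout at or below -70, meaning at least 70% loss of cells showing the perinucleolar compartment, a nuclear body marking cancer cells; inconclusive means readout between -30 and a set limit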;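 further: plate controls were DMSO wells for no effect and camptothecin positive control wells for full effect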
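Read-out is percentage of cells bearing a perinucleolar compartment, from automated 20x imaging of fixed, Hoechst-stained PC3M PTB-GFP cells. Cells were seeded 4 h, then exposed 16 h to compound (23 nl of library stock) in duplicate plates.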
ALDH1A1 inh: blocks purified human ALDH1A1 activity; Purified ALDH1A1, NADH fluorescence, propionaldehyde substrate; Potency, µM (titrated, usually from 75.3 µM), inactives show at the top dose activity, negative = inhibition, most hits filed as inhibitors; 220,000 tested, 7.3% active; active means well fitted inhibition curve with a large enough effect, not every such curve was filed as active; inconclusive means small, poorly fitted or top-dose-only effect, or another doubt; inactive means no such curve, though single readings can be large or run the other way;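 further: potency means the concentration at half of the fitted maximal effect; plate controls were no enzyme wells and a reference inhibitor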
* marks the source's active call; other numbers are inactive results; ? = inconclusive; nt = no result shown; ! = a repeat was not active; [ ] = dose if it differs, or a comment. Unless noted, the call rests on the fitted dose curve; in most records, active means well fitted curve in the direction sought with a large enough effect; inconclusive means small, poorly fitted or top-dose-only effect, or another doubt; inactive means no such curve, though single readings can be large; an effect the other way counts as inactive or inconclusive. Unless noted, on the % scale 0 is the no-effect control and ±100 the full control effect.

SMILES	IMPase Li cell	ALOX12 inhib	HPGD block	IMPase inh	PNC inhibitor	ALDH1A1 inh
Cc1ccc(C=C2C(=O)c3ccccc3C2=O)o1	9%	-4%	-7%	nt	-23	-16%
O=C(COC(=O)c1cccc(C(F)(F)F)c1)NCc1ccc(Cl)cc1	-1%	-2%	14µM*	nt	-11	17%
Cc1cc(N)c2cc(OCCOc3ccc4nc(C)cc(N)c4c3)ccc2n1	21%	4%[11.4 µM]	-15%	nt	nt	?
O=C(Nc1ccc(CN2CCCCC2)cc1)c1ccc2c(c1)OCO2	37%[38.3 µM]	-3%	28µM*	9	46	-1%
S=C1NC2=C(CCCC2=C2SCCS2)C(c2ccccc2)N1 (stereo not given)	11%	nt	nt	nt	nt	0.35µM*
CCCS(=O)(=O)c1c(S(=O)(=O)CCC)c2cnccn2c1C(=O)c1ccc(Cl)cc1	34%[38.3 µM]	-5%	-15%	0	-18	1%
O=c1oc2ccccc2c(N2CCCCC2)c1CN1CCCC1	1%	2%	-6%	12	-10	-12%
CCOC(=O)c1ccccc1NC(=O)CN(c1cc(C(F)(F)F)ccc1Cl)S(C)(=O)=O	nt	nt	nt	2	nt	nt
O=C(c1ccco1)N1CCC2(CC1)CCN(c1cccc(-c3ccccc3)c1)CC2	11%	-4%	-19%	nt	nt	28µM*
Cc1ccccc1-c1nc(S(=O)(=O)c2ccc(Br)cc2)c(NCc2cccnc2)o1	35%[38.3 µM]	-9%	-17%	2	42	?
CCCOc1ccc(C(=O)Nc2cc(-c3nn4c(C)nnc4s3)ccc2C)cc1	-4%[38.3 µM]	3%	1.3µM*	1	-12	-6%
O=C(CSCc1c(Cl)cccc1Cl)NCc1ccco1	9%	-3%	8.9µM*	7	-15	?
C=C1CC[C@H](O)C/C1=C/C=C1\CCC[C@]2(C)[C@@H]([C@H](C)CCCC(C)(C)O)CC[C@@H]12	12%	1%	-4%	nt	nt	8%
C=CCC(C)(NCc1ccccc1)C(=O)OCC (stereo not given)	-2%	-1%	-5%	nt	nt	-8%
C[C@H](CCC(=O)O)[C@H]1CC[C@]2(C)[C@@H]3C(=O)C[C@H]4C(C)(C)[C@@H](O)CC[C@]4(C)[C@H]3C(=O)C[C@@]12C	5%	1%[11.4 µM]	-6%	nt	nt	1%[13.5 µM]
Cc1cc(C)n2c(-c3ccccc3Cl)nnc2n1	-1%	1%	?	nt	-109*	?
COc1cc(/C=C/C(=O)/C=C(O)/C=C/c2ccc(O)c(OC)c2)ccc1O	4%	-18%	22µM*!	nt	nt	-4%
CN(C)c1ccc(C(=O)OCc2ccccc2)cc1	24%[38.3 µM]	7%	?	8	25	?
CCc1ccc(CNc2ccc(O)cc2)cc1	99%[38.3 µM]	?	22µM*	30	-7	7.9µM*
CC1=Nn2c(nnc2C2CCCCC2)SC1	12%[38.3 µM]	-6%	28µM*	6	33	?
CCC(CC)NC(=O)CON=C1c2ccccc2-c2ccccc21	0%	0%	7.9µM*	4	-81*	4%
Cc1nc2cnc(OCc3ccccc3)nc2n(CCc2ccccc2)c1=O	18%	nt	nt	nt	nt	?
COc1ccc(N2CCN(S(=O)(=O)c3ccc(C(=O)NCc4ccco4)cc3)CC2)cc1	7%	-4%	-5%	7	-12	7.9µM*
CSc1cc(/C=N/O)c(SC)s1	-5%	-3%	11µM*	-7	-5	?
CCCCOc1ccc(C(=O)N2CC(C)OC(C)C2)cc1 (stereo not given)	24%[38.3 µM]	0%	?	10	?	0.079µM*
SMILES	IMPase Li cell	ALOX12 inhib	HPGD block	IMPase inh	PNC inhibitor	ALDH1A1 inh
O=C(COc1ccccc1)N1CCc2ccccc21	0%	4%	-11%	nt	-82*	-12%
COC(=O)c1c(NC(=O)C2COc3ccccc3O2)sc2c1CCN(C(C)=O)C2 (stereo not given)	9%	-5%	?	nt	?	32µM*
COc1ccc(-n2cnc3scc(-c4ccccc4)c3c2=O)cc1	15%	nt	nt	nt	nt	10%
CC(N)=NCCCC[C@@H](N)C(=O)O	-3%	nt	-10%	nt	nt	-3%
C[C@H]1C[C@@H]2[C@@H]([C@@H](O)C[C@@]3(C)[C@H]2CC[C@]3(O)C(=O)CO)[C@@]2(C)C=CC(=O)C=C12	13%	2%[25.6 µM]	-3%	-2[20.6 µM]	nt	?
Cc1cn(S(=O)(=O)c2ccc(Br)c3ccccc23)cn1	11µM*	0%	3%	?	?	1%
COc1ccc(NC(=O)C(c2ccc(OC)cc2)N(C)C(=O)CC2NC(=O)NC2=O)cc1 (stereo not given)	0%	-2%	-10%	-8	?	9%
CCN(CC)c1ccc(NC(=O)c2ccco2)cc1	-6%[38.3 µM]	11%	-16%	10	15	-4%
O=C(c1ccccc1)c1ncc(C(F)(F)F)cc1Cl	14%[38.3 µM]	1%	32µM*	-16	27	-6%
O=C1c2ccncc2C(=O)N1Cc1cccc(Cl)c1	-2%[38.3 µM]	-6%	18µM*	2	9	1%
Cc1cccc(C)c1NC(=O)CCCCCC1NC(=O)NC1C (stereo not given)	0%	nt	nt	nt	nt	-2%
O=C(CCCCn1c(=O)[nH]c2ccsc2c1=O)NCC1CCCO1 (stereo not given)	26%[38.3 µM]	3%	25µM*	-2	36	-1%
CC1=Nn2c(nnc2-c2cc(-c3ccccc3)n[nH]2)SC1	-3%	11%	-8%	-7	?	-7%
CCOc1ccc(NC(=O)CN2CCN(CC(=O)Nc3cc(OC)cc(OC)c3)CC2)cc1	22%[38.3 µM]	2%	-11%	11	21	11µM*
CCN1CCc2c(sc(NC(=S)NC(=O)c3ccco3)c2C(N)=O)C1	nt	nt	nt	nt	nt	7.9µM*
c1ncc(-c2ccoc2)c(NC2CC2)n1	-3%	nt	nt	nt	nt	?
O=C1CN(C(=O)CSc2nc3cc(Cl)ccc3c(=O)n2Cc2ccccc2)c2ccccc2N1	-3%	-2%	-17%	?	-7	7.9µM*
COCCCn1c(=N)c(S(=O)(=O)c2ccccc2)cc2c(=O)n3cccc(C)c3nc21	nt	nt	nt	2	nt	nt
COC(=O)c1c(N2C(=O)CC(Sc3ccccc3C(=O)O)C2=O)sc2c1CCCC2 (stereo not given)	-10%	nt	nt	nt	nt	0.45µM*
Cc1ccc(Nc2nnc(-c3ccc(C)c(S(=O)(=O)N4CCN(C)CC4)c3)c3ccccc23)c(C)c1	nt	nt	nt	-5	nt	nt
CC(O)[C@@H](O)[C@H]1CNc2nc(N)[nH]c(=O)c2N1 (stereo not given in full)	5%	nt	?	nt	nt	?
